The values below come from PubChem BioAssay (EPA / NIEHS).

In general, AC50 refers to the midpoint of the concentration-response curve, whichever way the signal moves.

Read-out in experiment [1]: Interleukin-6 (IL6), IL6 (gene 3569)
The experiment can be described thus: BSK_CASM3C_IL6: BioMAP Diversity Plus: CASM3C Assay for Interleukin-6 (IL6) Biomarker Activity for (AID 2283040). The following applies: primary human coronary artery smooth muscle cells; actives raise or lower the signal.

Read-out in experiment [2]: Tissue plasminogen activator (tPA), PLAT (gene 5327)
The experiment can be described thus: BSK_BE3C_tPA: BioMAP Diversity Plus: BE3C Assay for Tissue plasminogen activator (tPA) Biomarker Activity (AID 2283041).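 On outcome: tPA level quantified by ELISA one day after compound addition.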 The conditions noted are these: primary human bronchial epithelial cells; actives raise or lower the signal. An outline of the steps:
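Using human lung primary bronchial epithelial cells, tPA was measured by ELISA 24 h after dosing; data fitted relative to DMSO.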

Read-out in experiment [3]: Interleukin-8 (IL8), CXCL8 (gene 3576)
Kind of experiment: BSK_CASM3C_IL8: BioMAP Diversity Plus: CASM3C Assay for Interleukin-8 (IL8) Biomarker Activity (AID 2283042).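 Further: IL-8 protein level quantified by ELISA.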 The conditions noted are these: primary human coronary artery smooth muscle cells; actives raise or lower the signal.

Read-out in experiment [4]: Human Leukocyte Antigen - DR isotype (HLADR), HLA-DRA (gene 3122)
The experiment can be described thus: BSK_CASM3C_HLADR: BioMAP Diversity Plus: CASM3C Assay for Human Leukocyte Antigen - DR isotype (HLADR) Biomarker Activity (AID 2283043).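 Further: cell-surface HLA-DR protein level quantified by ELISA.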 The conditions noted are these: primary human coronary artery smooth muscle cells; actives raise or lower the signal.

Read-out in experiment [5]: Macrophage colony-stimulating factor (MCSF), CSF1 (gene 1435)
Kind of experiment: BSK_CASM3C_MCSF: BioMAP Diversity Plus: CASM3C Assay for Macrophage colony-stimulating factor (MCSF) Biomarker Activity (AID 2283044).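 Further: M-CSF protein amount quantified by ELISA after 24 h exposure.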 The conditions noted are these: primary human coronary artery smooth muscle cells; actives raise or lower the signal.

Read-out in experiment [6]: Low-density lipoprotein receptor (LDLR), LDLR (gene 3949)
The experiment can be described thus: BSK_CASM3C_LDLR: BioMAP Diversity Plus: CASM3C Assay for Low-density lipoprotein receptor (LDLR) Biomarker Activity (AID 2283045).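 Further: LDLR protein level on the cell surface quantified by ELISA.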 The conditions noted are these: primary human coronary artery smooth muscle cells; actives raise or lower the signal.

Read-out in experiment [7]: Monocyte Chemoattractant Protein-1 (MCP1), CCL2 (gene 6347)
The experiment can be described thus: BSK_CASM3C_MCP1: BioMAP Diversity Plus: CASM3C Assay for Monocyte Chemoattractant Protein-1 (MCP1) Biomarker Activity (AID 2283046).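 Further: MCP-1 level quantified by ELISA 24 h after dosing.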 The conditions noted are these: primary human coronary artery smooth muscle cells; actives raise or lower the signal.

Experiment [8] can be described thus: BSK_CASM3C_Proliferation: Cell Proliferation Assessment in the BioMAP Diversity Plus: CASM3C Assay (AID 2283047).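 Further: sulforhodamine B total protein stain as relative cell number at 560 nm; sub-confluent cells exposed 48 h before staining; fitted both ways against DMSO so gain or loss of cell number.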 The conditions noted are these: primary human coronary artery smooth muscle cells.
Read-out in experiment [9]: Monokine induced gamma interferon (MIG), CXCL9 (gene 4283)
Kind of experiment: BSK_CASM3C_MIG: BioMAP Diversity Plus: CASM3C Assay for Monokine induced gamma interferon (MIG) Biomarker Activity (AID 2283048).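 Further: MIG protein level measured by ELISA.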 The following applies: primary human coronary artery smooth muscle cells; actives raise or lower the signal.

Read-out in experiment [10]: serum amyloid A (SAA), SAA1 (gene 6288)
The experiment can be described thus: BSK_CASM3C_SAA: BioMAP Diversity Plus: CASM3C Assay for serum amyloid A (SAA) Biomarker Activity (AID 2283049).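 Further: SAA protein level quantified by ELISA.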 The conditions noted are these: primary human coronary artery smooth muscle cells; actives raise or lower the signal.

A short description of experiment [11]: BSK_CASM3C_SRB: Viability Assessment in the BioMAP Diversity Plus: CASM3C Assay (AID 2283050).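 Further: total protein by SRB staining as cytotoxicity measure in parallel cultures; cells exposed to compound for 24 h.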 The conditions noted are these: primary human coronary artery smooth muscle cells.
Read-out in experiment [12]: Thrombomodulin, THBD (gene 7056)
Kind of experiment: BSK_CASM3C_Thrombomodulin: BioMAP Diversity Plus: CASM3C Assay for Thrombomodulin Biomarker Activity (AID 2283051).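 Further: thrombomodulin protein level measured by ELISA 24 h after dosing.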 The following applies: primary human coronary artery smooth muscle cells; actives raise or lower the signal.

Read-out in experiment [13]: Tissue Factor, F3 (gene 2152)
Kind of experiment: BSK_CASM3C_TissueFactor: BioMAP Diversity Plus: CASM3C Assay for Tissue Factor Biomarker Activity (AID 2283052).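 Further: cell surface tissue factor protein level read by ELISA.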 The conditions noted are these: primary human coronary artery smooth muscle cells; actives raise or lower the signal.

Read-out in experiment [14]: Interferon-gamma inducible Protein 10 (IP10), CXCL10 (gene 3627)
Kind of experiment: BSK_hDFCGF_IP10: BioMAP Diversity Plus: hDFCGF Assay for Interferon-gamma inducible Protein 10 (IP10) Biomarker Activity (AID 2283053). The following applies: primary human foreskin fibroblasts; actives raise or lower the signal. An outline of the steps:
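Chemical-treated human skin fibroblasts (primary) were sampled at 24 h for IP-10 by ELISA. Both increases and decreases relative to DMSO were scored.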

Read-out in experiment [15]: Urokinase-type plasminogen activator receptor (uPAR), PLAUR (gene 5329)
The experiment can be described thus: BSK_CASM3C_uPAR: BioMAP Diversity Plus: CASM3C Assay for Urokinase-type plasminogen activator receptor (uPAR) Biomarker Activity (AID 2283054).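 Further: cell-surface uPAR protein level quantified by ELISA.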 The conditions noted are these: primary human coronary artery smooth muscle cells; actives raise or lower the signal.

Read-out in experiment [16]: Vascular cell adhesion molecule 1 (VCAM1), VCAM1 (gene 7412)
Kind of experiment: BSK_CASM3C_VCAM1: BioMAP Diversity Plus: CASM3C Assay for Vascular cell adhesion molecule 1 (VCAM1) Biomarker Activity (AID 2283055).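 Further: VCAM-1 protein level quantified by ELISA on the cells.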 The conditions noted are these: primary human coronary artery smooth muscle cells; actives raise or lower the signal.

Read-out in experiment [17]: Collagen III, COL3A1 (gene 1281)
The experiment can be described thus: BSK_hDFCGF_CollagenIII: BioMAP Diversity Plus: hDFCGF Assay for Collagen III Biomarker Activity (AID 2283056). The following applies: primary human foreskin fibroblasts; actives raise or lower the signal. The essentials:
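Cells: human foreskin fibroblasts, primary. Dosing followed by 24 h incubation, then ELISA for collagen III. Both increases and decreases scored relative to DMSO.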

Read-out in experiment [18]: Epidermal growth factor receptor (EGFR), EGFR (gene 1956)
The experiment can be described thus: BSK_hDFCGF_EGFR: BioMAP Diversity Plus: hDFCGF Assay for Epidermal growth factor receptor (EGFR) Biomarker Activity (AID 2283057). The following applies: primary human foreskin fibroblasts; actives raise or lower the signal. The essentials:
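Cell-based multiplexed assay in primary human foreskin fibroblasts. EGFR is read by ELISA 24 h after treatment and compared with DMSO controls.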

Read-out in experiment [19]: Interleukin-8 (IL8), CXCL8 (gene 3576)
The experiment can be described thus: BSK_hDFCGF_IL8: BioMAP Diversity Plus: hDFCGF Assay for Interleukin-8 (IL8) Biomarker Activity (AID 2283058). The following applies: primary human foreskin fibroblasts; actives raise or lower the signal. An outline of the steps: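 IL-8 levels from compound-treated primary human fibroblasts were read by ELISA at 24 h, with DMSO serving as baseline for bidirectional fitting.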

Experiment [20] is described as follows: BSK_hDFCGF_Proliferation: Cell Proliferation Assessment in the BioMAP Diversity Plus: hDFCGF Assay (AID 2283059).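 Further: curves fitted for both rise and fall of signal versus DMSO baseline.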 The following applies: primary human foreskin fibroblasts. An outline of the steps:
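Total protein read at 560 nm after 0.1% SRB staining of TCA-fixed human skin fibroblasts, […]. Activity is fitted in both directions relative to DMSO as baseline.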

“And” between values parts separate entries of the source, which are not always exact repeats. Equal entries are not always repeated. The source holds several records for some structures; these can differ, active in one and inactive in another. The source made the active and inactive calls. How the source made its calls: active means hit-call score of the fitted dose curve at least 0.9, where 1 is the maximum; inactive means score below 0.9.

For the compound `C=CC(=O)OCC(F)(F)C(F)(F)C(F)(F)C(F)(F)COC(=O)C=C`, the concentration at half-maximal activity (AC50) in experiment [1] is 7.96 µM (active); in experiment [2], 8.82 µM (active); in experiment [4], 17.8 µM (active); in experiment [5] it was 34.9 µM (active) and 30 µM (active); in [6], 12.2 µM (active); in experiment [7], 45.8 µM (active) and 44 µM (active). Also, the half-maximal activity concentration (AC50) in experiment [8] was 18.9 µM (active) and 31.4 µM (active); in [9], 28.6 µM (active) and 31 µM (active); in experiment [10], 22.9 µM (active) and 16.1 µM (active); in [11] it was 43 µM (active) and 43.7 µM (active); in [13], 52.7 µM (active) and 47.5 µM (active); in [14], 8.28 µM (active) and 8.38 µM (active). Moreover, the concentration at half-maximal activity (AC50) in experiment [15] was 48.9 µM (active) and 50 µM (active); in experiment [16], 17.7 µM (active) and 19.7 µM (active); in experiment [18], 30 µM (active); in [19] it was 11.5 µM (active) and 14.4 µM (active); in experiment [20] it was 2.13 µM (active) and 1.2 µM (active). The outcome in experiment [1], in experiment [2], in [3], in [4], in experiment [6] and in experiment [12] was inactive. Moreover, the result in experiment [17] and in experiment [18] was inactive.

On to `O=C(O)C(F)(F)C(F)(F)C(F)(F)F`, for which the result in experiment [1], in experiment [2], in experiment [3], in experiment [4], in experiment [5] and in [6] was inactive. Also, the result in [7], in experiment [8], in [9], in experiment [10], in experiment [11] and in experiment [12] was inactive. The outcome in experiment [13], in experiment [14], in experiment [15], in [16], in [17] and in [18] was inactive. In addition, the outcome in experiment [19] and in experiment [20] was inactive.

Turning to `FC(F)(F)C(F)(F)C(F)(F)C(F)(F)C(F)(F)C(F)(F)C(F)(F)I`, the outcome in [1], in experiment [2], in experiment [3], in experiment [4], in experiment [5] and in experiment [6] was inactive. Also, the result in experiment [7], in [8], in experiment [9], in experiment [10], in experiment [11] and in experiment [12] was inactive. For the same compound, the result in experiment [13], in experiment [14], in experiment [15], in experiment [16], in experiment [17] and in experiment [18] was inactive. Also, the result in experiment [19] and in [20] was inactive. Besides, the AC50 in experiment [20] was 2.64 µM (active).

Take `CC(CCl)OP(=O)(OC(C)CCl)OC(C)CCl` (stereo unspecified): the result in experiment [1], in experiment [2], in experiment [3], in experiment [4], in experiment [6] and in experiment [8] was inactive. In addition, the outcome in experiment [9], in [10], in [11], in experiment [12], in experiment [13] and in experiment [14] was inactive. The outcome in experiment [15], in experiment [16], in experiment [17], in [18], in experiment [19] and in [20] was inactive. For the same compound, the AC50 was 39.8 nM (active) in experiment [5] and 19.1 nM (active) in experiment [7].

On to `CC(=O)Nc1ccc(N=Nc2cc(C)ccc2O)cc1`, for which the result in experiment [1], in [2], in [3], in experiment [4], in [5] and in experiment [6] was inactive. The result in experiment [7], in [8], in experiment [9], in experiment [10], in experiment [11] and in experiment [12] was inactive. Besides, the result in [13], in experiment [15], in experiment [17], in experiment [18] and in [19] was inactive. For the same compound, the results for the half-maximal activity concentration (AC50) in experiment [14], in [16] and in [20] were 34.1 µM (active), 9.54 µM (active) and 20 µM (active), respectively.
